The record followed here is PubChem BioAssay AID686964 (The Scripps Research Institute Molecular Screening Center, 2013).

For orientation: inhibition means the drop in the measured response relative to a control, in per cent.

Each structure is given as a SMILES string. Out of some 370,000 compounds screened, about 1,100 (0.3%) were called active. Only a selection was taken, and actives are over-represented in it overall. Unmarked numbers belong to inactive results. Cut-off read from the data, not from the text of the source: active = inhibition above about 13%; inactive = the rest.

In the experiment the target is Methyl-CpG-binding domain protein 2 (Homo sapiens) (UniProt Q9UBB5). Nature of the experiment: inhibitors of MBD2 binding to methylated DNA, primary screen, biochemical, TR-FRET, DNA-binding domain, human (AID 686964). The conditions noted are these: MBD2 binding to methylated oligonucleotide, at 4.4 µM, hits give high values. In general terms: Time-resolved FRET reads energy transfer from a long-lived donor to a nearby acceptor.
Sequence of Methyl-CpG-binding domain protein 2 (Homo sapiens) (Q9UBB5 whole entry, looked up, the tested form may be a part): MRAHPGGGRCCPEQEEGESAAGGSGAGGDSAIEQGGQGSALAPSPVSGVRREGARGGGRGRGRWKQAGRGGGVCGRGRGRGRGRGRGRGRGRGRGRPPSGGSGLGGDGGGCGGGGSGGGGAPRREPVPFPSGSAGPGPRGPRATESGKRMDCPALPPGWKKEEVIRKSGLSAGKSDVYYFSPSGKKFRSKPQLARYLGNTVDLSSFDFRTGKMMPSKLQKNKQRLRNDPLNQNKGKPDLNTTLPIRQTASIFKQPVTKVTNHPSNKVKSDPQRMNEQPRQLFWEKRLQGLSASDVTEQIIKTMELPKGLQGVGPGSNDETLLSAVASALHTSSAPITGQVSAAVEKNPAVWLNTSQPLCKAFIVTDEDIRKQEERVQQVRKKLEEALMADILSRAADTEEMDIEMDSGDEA
For the compound `Cc1cc(NCCc2c[nH]c3ccccc23)ccc1Oc1cccnc1`, the inhibition is -2.55%. Regarding `O=C(NCc1ccc(Cl)cc1)C1CCCN(c2nc3ccccc3o2)C1` (stereo unspecified), the inhibition was -3.29%. Take `O=C(Nc1cc(F)cc(F)c1)OC1CCC12CCC(c1ccccc1)CC2` (stereo unspecified): the inhibition is 0.3%. As to `COc1ccc(Cl)cc1NC(=O)CCS(=O)(=O)c1ccc(Br)cc1`, the inhibition is 26.3% (active). `Cc1ccc(S(=O)(=O)N(CCc2ccccc2)c2ccc3c(c2)C2CC3CCN2C(=O)OCc2ccccc2)cc1` (stereo unspecified): the inhibition is -6.75%.

`CC1CCCN(CCOCCOc2ccccc2-c2ccccc2)C1` (stereo unspecified): the inhibition was -4.99%. The value for `C=CS(=O)(=O)N(Cc1nnn(Cc2ccccc2)c1Br)[C@H](C(=O)OC)C(C)C` was -4.08%; that for `CC1CCCCC12NC(=O)N(CC(=O)Nc1ccc(S(=O)(=O)Nc3ncccn3)cc1)C2=O` (stereo unspecified) was 5.36%; that for `COc1ccc(COC[C@H](CC(C)C)N2CCN(C(=O)c3cccc(C(F)(F)F)c3)CCC2=O)cc1` was 13.4% (active). As to `Oc1ccc(/C=C/c2c(F)cccc2F)c2cccnc12`, the inhibition was -0.79%.

`COC(=O)c1c(NC(=O)c2ccc(S(=O)(=O)N3CCOCC3)cc2)sc2c1CCN(C(C)C)C2`: the inhibition is 13.3% (active). For the compound `CCc1ccccc1NC(=O)CN(c1ccc(OC)cc1OC)S(=O)(=O)c1ccccc1[N+](=O)[O-]`, the inhibition was 2.54%. The value for `CCOC(=O)CNC(=O)/C=C/c1c(Cl)cccc1Cl` was -5.98%; that for `COC(=O)C[C@H]1CC[C@H]2[C@H](COc3ccc(NC(=O)C4CC4)cc3C(=O)N2C)O1` was -4.11%; that for `CCOc1cc(-c2noc(CCCC(=O)NC3CCCCC3)n2)ccc1OC` was 20.2% (active). The value for `COc1ccc(-c2noc(CCCC(=O)NC3CCCC3)n2)cc1OC` was -2.51%; that for `COC(=O)c1ccc2nc(-c3cccc(Br)c3)c(Cc3ccc(OC)cc3C)n2c1` was 14.9% (active). On to `CC(=O)Nc1cccc(C(=O)OCN2C(=O)c3ccccc3C2=O)c1`, for which the inhibition is 6.26%.

Consider `Cc1cccc(CN2CCN(C3CN(Cc4cn(Cc5cc(C)cc(C)c5)nn4)S(=O)(=O)C3)CC2)c1` (stereo unspecified), for which the inhibition was 17.4% (active). In the case of `CO/N=C/CC(=O)c1ccc(OC)cc1` it was -0.8%; in that of `COc1ccccc1C(=O)NC1CCCCN(C(C)C)C1=O` (stereo unspecified), 6.15%; in that of `CCOC(=O)c1c(C)[nH]c(C(=O)NCCN2CCOCC2)c1C`, 4.74%. The value for `CCCCNC(=O)C[C@H]1C(=O)N(Cc2ccc(OC)cc2)C2=CCCC[C@@]21C(=O)OCC` was -1.99%; that for `Cc1cc(C)nc(NC(=S)N2CCN(c3ccc(C(F)(F)F)cn3)CC2)c1` was -0.18%; that for `Cc1ccc(-c2ccnc3nc(Sc4ncc(C(F)(F)F)cc4Cl)nn23)cc1` was 14.8% (active). In the case of `COc1cccc(CNC(=O)CNS(=O)(=O)c2ccc3nc(C)sc3c2)c1OC` it was 3.15%; in that of `O=C(c1ccc(C(F)(F)F)cc1)N1CCC(=O)N([C@H](COCc2ccccc2)Cc2ccccc2)CC1`, 3%.

With `CCOC(=O)NC(C(F)(F)F)(C(F)(F)F)P(=O)(c1ccccc1)c1ccccc1`, the inhibition was -1.87%. Turning to `COC(=O)c1ccc2nc(-c3ccc(C)cc3)c(Cc3ccc(OC)cc3C)n2c1`, the inhibition was 7.16%.

Turning to `CC(C)Oc1ccc(C2NC(=O)NC2=O)cc1` (stereo unspecified), the inhibition was 15.2% (active).

In the case of `CCCSc1nc2sc3c(c2c(=O)n1-c1ccc(OC)cc1)CCN(C)C3`, the inhibition is -2%. On to `Cc1c(C(=O)NCCN(C)C)oc2ccc(S(=O)(=O)N3CCCC3)cc12`, for which the inhibition is 4.85%. The value for `N#Cc1ccccc1OC[C@@H](O)CN1CCC(C(O)(c2ccccc2)c2ccccc2)CC1` was 0.72%. In the case of `O=C(Cc1ccc(Br)cc1)NCCN1CCOCC1` it was -0.23%. Take `CCSc1ccccc1C(=O)NCc1ccc(OC)cc1`: the inhibition was -9.91%.

Consider `CCOC(=O)C1C(c2ccc(O)cc2)NC(=O)NC1(O)C(F)(F)F` (stereo unspecified), for which the inhibition is -5.62%. Take `CC(CCN1CCC(C(O)(c2ccccc2)c2ccccc2)CC1)Oc1ccc([N+](=O)[O-])cc1Cl` (stereo unspecified): the inhibition is 1.05%. The value for `COc1ccc(-c2ccc(CCC(=O)O)n2NC(=O)c2ccc(C(C)(C)C)cc2)cc1` was -1.3%. In the case of `CCOC(=O)C1C(=O)OC2(CCCC2)C1C(=O)OCC` (stereo unspecified), the inhibition was 19.3% (active). As for `Cc1ccc(S(=O)(=O)NCCSC(C)(C)C)cc1`, the inhibition was 0.35%.

`O=C(c1ccncc1)N1CC[C@H]2[C@H](CCCN2Cc2ccc(F)cc2)C1`: the inhibition is -6.65%. As for `CCc1noc(C)c1C(=O)N1CCN(S(=O)(=O)c2cccc(C(F)(F)F)c2)CC1`, the inhibition was -5.25%. On to `CN1C(c2ccc(F)cc2)=CS/C1=C(/C#N)c1nnc2n1-c1ccccc1SC2`, for which the inhibition was -4.62%. In the case of `COC(=O)C1=C(C)N(Cc2ccccc2C(F)(F)F)C(=NCc2ccc(C(F)(F)F)cc2)NC1c1ccc(F)cc1` (stereo unspecified) it was 2.2%; in that of `Cc1cccc(CN2CCN(C3CN(Cc4cn(Cc5ccccc5F)nn4)S(=O)(=O)C3)CC2)c1` (stereo unspecified), 5.03%; in that of `COCCN1CCN(C(=O)c2cc(COc3ccc(F)cc3Cl)on2)CC1`, 2.22%. `C[C@H](C(=O)N(C)c1ccccc1)[C@@H](O)c1ccc(Cl)cc1`: the inhibition was -1.32%. In the case of `Cc1c(NS(=O)(=O)c2cc(C(=O)NCCc3ccc(F)cc3)cc(Cl)c2Cl)c(=O)n(-c2ccccc2)n1C` it was 26.3% (active); in that of `CCCc1nnc(SCC(=O)N2C(C)CCCC2C)n1CC` (stereo unspecified), 3.6%. The value for `COC(=O)c1cccc(NS(C)(=O)=O)c1` was -3.55%; that for `C=CC1=C(C(=O)O)N2C(=O)[C@@H](NC(=O)/C(=N/OCC(=O)O)c3csc(N)n3)[C@H]2SC1` was 73.1% (active). On to `CCn1cc(C(=O)N2CC(C)CC(C)C2)c(=O)c2cc(S(=O)(=O)N3CCCC3)ccc21` (stereo unspecified), for which the inhibition is -7.45%. In the case of `COC(=O)c1cc2c(c3c4ccccc4n(S(=O)(=O)c4cccc(C)c4)c13)C(=O)N(Cc1ccccc1)C2` it was 0.83%; in that of `O=S(=O)(c1ccccc1)N1CCC(c2ccccc2)CC1`, 0.43%.

On to `Cc1ccc(N(C(=O)c2snc(C(N)=O)c2N)C(C(=O)NCC2CCCO2)c2c[nH]c3ccccc23)cc1` (stereo unspecified), for which the inhibition was 0.5%. In the case of `O=C(CNC(=O)OCc1ccccc1)NC1CCCCNC1=O` (stereo unspecified) it was 0.98%; in that of `CSc1nnc(-c2ccc(C(F)(F)F)cn2)o1`, 2.79%.

With `Cc1nn(-c2ncc(C(F)(F)F)cc2Cl)c(=O)n1-c1ccccc1`, the inhibition was 3.32%. In the case of `CCOc1ccc(N(CC(=O)NCCOc2ccccc2OC)S(=O)(=O)c2ccccc2)cc1` it was 15.1% (active). In the case of `COC(CNC(=O)[C@H](Cc1ccccc1)NC1(C(=O)NC2CCCCC2)CCCCC1)OC` it was 6.86%; in that of `Cc1ccccc1C(=O)N[C@H](C(=O)N1CCC[C@H]1C(=O)NCc1ccccc1)C(C)C`, -4.41%. `CCOc1cc(-c2noc(CCC(=O)N3CCOCC3)n2)ccc1OC`: the inhibition was -5.56%. The value for `CCOC(=O)c1ccccc1NC(=O)COC(=O)CCC(=O)N1CCOCC1` was 3.48%; that for `Cc1ccc(Cn2cc(CN3[C@@H](C)COc4cc(Br)ccc4S3(=O)=O)nn2)cc1` was -5.2%. As for `CCOC(=O)N1CCN(C(=O)C[C@H]2C[C@@]3(C(=O)OC)C(=C[C@H](C4CCCC4)O[C@@H]3C)N(Cc3ccccc3)C2=O)CC1`, the inhibition was -8.2%. For the compound `O=C(NC1CCCCN(Cc2ccc(Cl)cc2)C1=O)c1ccc(Br)cc1` (stereo unspecified), the inhibition is -2.53%.

With `COc1ccccc1OCC(=O)Nc1c2c(nn1-c1ccc(F)cc1)CS(=O)(=O)C2`, the inhibition was -1.49%. For `O=C(NCc1cccs1)C1CCN(S(=O)(=O)c2ccccc2[N+](=O)[O-])CC1`, the inhibition is 0.44%.

For the compound `CCCC(C(=O)OCCN(CC)CC)(c1ccccc1)c1ccccc1`, the inhibition was 0.72%. The value for `CCOc1ccccc1CN1CCN(C2CCC2)CC1CCO` (stereo unspecified) was -1.77%. In the case of `CCC(C)n1[nH]c(=O)c2c(C)cc(C)nc21` (stereo unspecified) it was -4.79%; in that of `COc1ccc(CSc2nnc(-c3cccc(C)c3)n2C)cc1`, 0%; in that of `COC(=O)c1ccc(CSc2nncn2N)cc1`, 48.3% (active). The value for `CC(C)(C)NC(=O)C(c1cccnc1)N(C(=O)c1cnco1)c1ccc(C(C)(C)C)cc1` (stereo unspecified) was 2.09%.

For `CCOC(=O)c1ccc(-n2c(CCC(=O)O)ccc2-c2ccccc2)cc1`, the inhibition was 14.6% (active). For the compound `C[C@H](O)[C@@H]1C(=O)N2CCc3c([nH]c4c(-c5ccc6c(c5)OCO6)cccc34)[C@@H]2C[C@@H]1N(C)C(=O)c1ccco1`, the inhibition was -2.04%.

`CCCCOCCCNC(=O)C[C@H]1C[C@@]2(C(=O)OC)C(=C[C@H](C(C)(C)C)O[C@@H]2C)N(CCc2ccc(OC)c(OC)c2)C1=O`: the inhibition is 2.62%. The value for `CN(C)CCNC(=O)Cc1ccc([N+](=O)[O-])cc1` was -0.79%; that for `Nc1ccccc1C(=O)NC1CCCCNC1=O` (stereo unspecified) was 16.1% (active); that for `CC(=O)N1CCc2cc(S(=O)(=O)NCCC(=O)N3CCCC3)ccc21` was 0.46%. The value for `CC(C)CSc1nnc(-c2cccnc2)n1Cc1ccccc1` was -2.93%. Regarding `COc1ccnc(NC(=S)N2CCN(c3ncc(C(F)(F)F)cc3Cl)CC2)c1`, the inhibition is 6.09%.

For `CN1C(=O)CN2CCc3ccccc3C2c2cc(Cl)ccc21` (stereo unspecified), the inhibition was -5.25%.

On to `CC(C)C(=O)N1CCC2(CC1)Oc1ccc(F)cc1C(=O)C21CC(c2ccccc2)=NO1` (stereo unspecified), for which the inhibition is -4.91%. `COc1ccc(Cl)cc1NC(=O)CN(C)Cc1ccc(OC)c(OC)c1`: the inhibition is 0.39%.

Take `CCOC(=O)[C@]12CCCC=C1N(CCCOC)C(=O)[C@@H]2CC(=O)N1CCOCC1`: the inhibition is -0.28%.
